# What was measured:
# [1] = target: T1, Mitogen-activated protein kinase 12 (Homo sapiens) (UniProt P53778); settings: at 1 µM
# T1 sequence (whole entry): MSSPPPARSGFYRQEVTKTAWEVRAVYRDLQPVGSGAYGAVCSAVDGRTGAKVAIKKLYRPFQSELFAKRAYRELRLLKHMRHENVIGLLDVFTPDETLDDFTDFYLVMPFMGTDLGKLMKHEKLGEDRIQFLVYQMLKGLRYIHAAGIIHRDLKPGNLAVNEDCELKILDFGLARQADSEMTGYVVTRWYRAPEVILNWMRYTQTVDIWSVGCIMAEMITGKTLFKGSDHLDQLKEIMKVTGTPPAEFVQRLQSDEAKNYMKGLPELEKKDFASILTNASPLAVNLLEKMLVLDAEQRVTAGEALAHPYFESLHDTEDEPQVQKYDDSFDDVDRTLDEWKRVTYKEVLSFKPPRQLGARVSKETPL
# [2] = target: T1, Mitogen-activated protein kinase 12 (Homo sapiens); settings: at 10 µM
# [3] = target: T2, Serine/threonine-protein kinase Sgk3 (Homo sapiens) (UniProt Q96BR1); settings: at 1 µM
# T2 sequence (whole entry): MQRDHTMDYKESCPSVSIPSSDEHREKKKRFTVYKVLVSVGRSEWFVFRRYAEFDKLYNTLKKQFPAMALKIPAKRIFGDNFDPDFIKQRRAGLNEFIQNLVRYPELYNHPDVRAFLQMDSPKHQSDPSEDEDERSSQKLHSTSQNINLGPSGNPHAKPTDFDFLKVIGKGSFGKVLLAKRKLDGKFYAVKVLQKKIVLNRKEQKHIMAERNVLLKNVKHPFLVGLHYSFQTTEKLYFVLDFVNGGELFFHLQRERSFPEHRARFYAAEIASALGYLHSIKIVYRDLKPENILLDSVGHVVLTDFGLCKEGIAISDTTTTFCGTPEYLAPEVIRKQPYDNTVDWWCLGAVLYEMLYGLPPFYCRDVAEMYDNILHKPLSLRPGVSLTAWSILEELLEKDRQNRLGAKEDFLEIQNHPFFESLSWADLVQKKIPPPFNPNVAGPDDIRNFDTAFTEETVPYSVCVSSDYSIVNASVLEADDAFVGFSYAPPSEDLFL
# [4] = target: T3, Mitogen-activated protein kinase 13 (Homo sapiens) (UniProt O15264); settings: at 1 µM
# T3 sequence (whole entry): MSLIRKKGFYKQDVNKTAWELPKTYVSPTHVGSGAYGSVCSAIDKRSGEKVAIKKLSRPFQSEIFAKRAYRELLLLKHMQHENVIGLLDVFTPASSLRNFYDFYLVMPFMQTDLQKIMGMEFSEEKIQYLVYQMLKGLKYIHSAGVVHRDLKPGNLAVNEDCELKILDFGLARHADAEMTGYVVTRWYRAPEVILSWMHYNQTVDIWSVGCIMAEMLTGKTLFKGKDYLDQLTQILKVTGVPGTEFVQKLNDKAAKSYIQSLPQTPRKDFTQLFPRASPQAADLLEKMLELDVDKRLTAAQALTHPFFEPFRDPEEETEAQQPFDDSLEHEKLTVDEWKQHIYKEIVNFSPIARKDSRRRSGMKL
# [5] = target: T4, Serine/threonine-protein kinase Sgk1 (Homo sapiens) (UniProt O00141); settings: at 1 µM
# T4 sequence (whole entry): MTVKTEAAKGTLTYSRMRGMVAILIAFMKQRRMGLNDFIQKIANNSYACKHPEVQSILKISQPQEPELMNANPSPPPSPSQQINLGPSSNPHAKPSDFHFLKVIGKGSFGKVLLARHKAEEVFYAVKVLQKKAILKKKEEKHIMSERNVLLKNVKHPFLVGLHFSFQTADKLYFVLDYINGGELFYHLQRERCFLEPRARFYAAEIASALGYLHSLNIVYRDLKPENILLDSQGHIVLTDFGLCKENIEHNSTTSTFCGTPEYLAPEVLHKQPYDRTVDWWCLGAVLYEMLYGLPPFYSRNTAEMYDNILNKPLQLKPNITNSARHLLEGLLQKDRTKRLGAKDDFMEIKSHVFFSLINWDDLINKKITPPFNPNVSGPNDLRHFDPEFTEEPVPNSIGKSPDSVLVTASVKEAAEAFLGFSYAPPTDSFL
# [6] = target: T4, Serine/threonine-protein kinase Sgk1 (Homo sapiens); settings: at 10 µM
# [7] = target: T5, Serine/threonine-protein kinase Sgk2 (Homo sapiens) (UniProt Q9HBY8); settings: at 1 µM
# T5 sequence (whole entry): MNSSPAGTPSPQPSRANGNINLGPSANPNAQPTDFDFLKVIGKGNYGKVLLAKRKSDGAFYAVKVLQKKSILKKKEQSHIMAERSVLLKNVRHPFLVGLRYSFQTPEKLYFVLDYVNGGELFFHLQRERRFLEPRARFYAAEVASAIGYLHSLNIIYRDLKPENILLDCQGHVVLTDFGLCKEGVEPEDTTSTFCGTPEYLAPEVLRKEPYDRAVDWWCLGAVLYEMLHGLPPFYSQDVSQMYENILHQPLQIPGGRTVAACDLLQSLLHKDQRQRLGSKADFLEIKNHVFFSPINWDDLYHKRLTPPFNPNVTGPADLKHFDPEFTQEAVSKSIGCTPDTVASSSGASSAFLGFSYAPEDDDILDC
# [8] = target: T5, Serine/threonine-protein kinase Sgk2 (Homo sapiens); settings: at 10 µM
# [9] = target: T2, Serine/threonine-protein kinase Sgk3 (Homo sapiens); settings: at 10 µM
# [10] = target: Serine/threonine-protein kinase SIK1 (Homo sapiens) (UniProt P57059); settings: at 1 µM
# [11] = target: Serine/threonine-protein kinase SIK1 (Homo sapiens) (UniProt P57059); settings: at 10 µM
# [12] = target: SRSF protein kinase 1 (Homo sapiens) (UniProt Q96SB4); settings: at 1 µM
# [13] = target: SRSF protein kinase 1 (Homo sapiens) (UniProt Q96SB4); settings: at 10 µM
# [14] = target: SRSF protein kinase 2 (Homo sapiens) (UniProt P78362); settings: at 1 µM
# SRSF protein kinase 2 (Homo sapiens), sequence (P78362 whole entry, looked up): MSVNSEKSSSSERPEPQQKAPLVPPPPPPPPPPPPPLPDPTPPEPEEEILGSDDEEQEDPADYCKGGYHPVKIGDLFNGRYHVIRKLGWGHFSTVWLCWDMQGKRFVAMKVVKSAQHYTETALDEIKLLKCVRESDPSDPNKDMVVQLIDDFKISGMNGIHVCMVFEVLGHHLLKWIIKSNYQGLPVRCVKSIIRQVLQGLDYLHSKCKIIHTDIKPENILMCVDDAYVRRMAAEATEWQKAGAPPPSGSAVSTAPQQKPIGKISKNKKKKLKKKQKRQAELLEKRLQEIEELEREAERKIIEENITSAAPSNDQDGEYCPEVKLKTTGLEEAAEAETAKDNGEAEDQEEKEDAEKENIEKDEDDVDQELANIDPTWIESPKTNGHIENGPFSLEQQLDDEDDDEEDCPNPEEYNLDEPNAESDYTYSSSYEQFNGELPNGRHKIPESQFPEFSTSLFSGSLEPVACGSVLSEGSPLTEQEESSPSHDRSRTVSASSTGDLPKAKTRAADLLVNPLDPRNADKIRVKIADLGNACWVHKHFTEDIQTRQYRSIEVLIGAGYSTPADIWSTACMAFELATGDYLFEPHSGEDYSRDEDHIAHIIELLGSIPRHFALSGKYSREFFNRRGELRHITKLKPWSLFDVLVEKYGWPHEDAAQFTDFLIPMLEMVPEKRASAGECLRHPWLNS
# Serine/threonine-protein kinase SIK1 (Homo sapiens), sequence (P57059 whole entry): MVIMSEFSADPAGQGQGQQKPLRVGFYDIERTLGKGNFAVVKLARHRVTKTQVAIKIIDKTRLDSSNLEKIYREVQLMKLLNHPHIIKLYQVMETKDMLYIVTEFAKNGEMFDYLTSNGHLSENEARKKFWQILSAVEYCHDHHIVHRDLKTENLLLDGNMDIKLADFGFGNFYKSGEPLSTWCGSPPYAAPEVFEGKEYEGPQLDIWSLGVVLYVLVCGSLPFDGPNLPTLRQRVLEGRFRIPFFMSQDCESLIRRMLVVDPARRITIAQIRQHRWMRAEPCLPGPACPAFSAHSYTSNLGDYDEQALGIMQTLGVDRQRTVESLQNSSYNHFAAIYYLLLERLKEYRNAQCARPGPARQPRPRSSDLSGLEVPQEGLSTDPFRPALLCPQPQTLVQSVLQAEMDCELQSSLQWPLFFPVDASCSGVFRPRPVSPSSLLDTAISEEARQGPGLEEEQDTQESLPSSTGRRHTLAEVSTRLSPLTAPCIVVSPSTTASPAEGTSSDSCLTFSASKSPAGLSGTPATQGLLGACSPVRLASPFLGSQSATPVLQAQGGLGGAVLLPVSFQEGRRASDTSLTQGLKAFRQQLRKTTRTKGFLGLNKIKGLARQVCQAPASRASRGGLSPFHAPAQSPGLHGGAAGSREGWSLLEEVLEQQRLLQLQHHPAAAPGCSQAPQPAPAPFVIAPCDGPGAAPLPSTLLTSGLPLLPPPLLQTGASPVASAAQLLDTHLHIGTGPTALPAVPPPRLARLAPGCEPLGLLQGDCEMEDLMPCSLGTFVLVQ
# SRSF protein kinase 1 (Homo sapiens), sequence (Q96SB4 whole entry): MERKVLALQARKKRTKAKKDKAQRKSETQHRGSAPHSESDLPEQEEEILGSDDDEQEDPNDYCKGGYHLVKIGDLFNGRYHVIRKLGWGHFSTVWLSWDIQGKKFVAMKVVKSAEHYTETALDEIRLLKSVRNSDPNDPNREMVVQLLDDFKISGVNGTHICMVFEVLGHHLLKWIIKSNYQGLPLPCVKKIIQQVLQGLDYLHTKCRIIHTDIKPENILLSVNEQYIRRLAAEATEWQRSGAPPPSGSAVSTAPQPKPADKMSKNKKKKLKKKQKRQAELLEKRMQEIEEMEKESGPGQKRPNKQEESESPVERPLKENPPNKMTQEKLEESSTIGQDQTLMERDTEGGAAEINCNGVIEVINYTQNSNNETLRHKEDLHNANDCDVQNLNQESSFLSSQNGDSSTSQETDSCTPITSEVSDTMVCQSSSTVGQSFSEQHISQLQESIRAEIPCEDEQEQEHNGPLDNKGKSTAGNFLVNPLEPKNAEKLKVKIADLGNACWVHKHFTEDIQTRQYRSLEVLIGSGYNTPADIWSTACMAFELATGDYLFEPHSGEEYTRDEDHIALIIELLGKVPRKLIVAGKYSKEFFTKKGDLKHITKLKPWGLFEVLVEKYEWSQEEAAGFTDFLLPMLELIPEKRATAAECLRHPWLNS
compound,measurement,setting,value
CO[C@@H]1[C@H](N(C)C(=O)c2ccccc2)C[C@H]2O[C@]1(C)n1c3ccccc3c3c4c(c5c6ccccc6n2c5c31)C(=O)NC4,residual activity,[1],104%
same,residual activity,[2],87%
O=C(O)/C=C/c1cc(Br)c(Br)c(Br)c1Br,residual activity,[1],110%
same,residual activity,[2],90%
O=c1c2ccccc2[nH]c(=S)n1CCN1CCC(=C(c2ccc(F)cc2)c2ccc(F)cc2)CC1,residual activity,[1],115%
same,residual activity,[2],90%
same,residual activity,[3],118%
Cn1sc(=O)n(Cc2ccccc2)c1=O,residual activity,[1],90%
same,residual activity,[2],97%
same,residual activity,[3],99%
CC(C)n1cnc2c(NCc3ccccc3)nc(NCCCO)nc21,residual activity,[1],100%
same,residual activity,[2],101%
same,residual activity,[3],89%
Cc1nc(-c2ccccc2)c(-c2ccncc2)o1,residual activity,[1],106%
same,residual activity,[2],103%
same,residual activity,[3],108%
O=C1Nc2ccc(Br)cc2/C1=C\c1cc2c([nH]1)CCCC2,residual activity,[1],115%
same,residual activity,[2],102%
NCCNc1ncc(C(N)=O)c(Nc2cccc(C(F)(F)F)c2)n1,residual activity,[1],103%
same,residual activity,[2],106%
same,residual activity,[3],82%
Cn1cc(/C=C2\C(=O)Nc3ccc(S(N)(=O)=O)cc32)c2ccccc21,residual activity,[1],99%
same,residual activity,[2],104%
same,residual activity,[3],112%
c1ccc2c(-c3ccncc3)c[nH]c2c1,residual activity,[1],100%
same,residual activity,[2],94%
same,residual activity,[3],101%
CCOC(=O)c1c(C)[nH]c(/C=C2\C(=O)Nc3ccccc32)c1C,residual activity,[1],99%
same,residual activity,[2],95%
CO[C@H]1C[C@@H]2CC[C@@H](C)[C@@](O)(O2)C(=O)C(=O)N2CCCC[C@H]2C(=O)O[C@H]([C@H](C)C[C@@H]2CC[C@@H](O)[C@H](OC)C2)CC(=O)[C@H](C)/C=C(\C)[C@@H](O)[C@@H](OC)C(=O)[C@H](C)C[C@H](C)/C=C/C=C/C=C/1C,residual activity,[1],95%
same,residual activity,[2],94%
same,residual activity,[3],112%
COc1cc2ncnc(N3CCN(C(=O)Nc4ccc(Oc5ccccc5)cc4)CC3)c2cc1OC,residual activity,[1],93%
same,residual activity,[2],99%
same,residual activity,[3],104%
Cn1c2ccccc2c2c3c(c4c5ccccc5n(CCC#N)c4c21)CNC3=O,residual activity,[1],61%
same,residual activity,[2],61%
Nc1ncnc2c1c(-c1ccc(Oc3ccccc3)cc1)cn2C1CCCC1,residual activity,[1],99%
same,residual activity,[2],97%
same,residual activity,[3],104%
CCN(CC)CCCCN1c2ccccc2Oc2ccc(Cl)cc21,residual activity,[1],131%
same,residual activity,[2],100%
same,residual activity,[3],107%
Cc1ccc(NC2=CC(=O)c3sc(C)nc3C2=O)cc1,residual activity,[1],87%
same,residual activity,[2],102%
same,residual activity,[3],96%
COc1cc2ncnc(Nc3cccc(Cl)c3)c2cc1OC,residual activity,[1],116%
same,residual activity,[2],103%
O=C1C(Cl)=C(N2C(=O)CCC2=O)C(=O)c2ccccc21,residual activity,[1],96%
same,residual activity,[2],99%
O=c1cc(N2CCOCC2)oc2c1ccc1ccccc12,residual activity,[1],104%
same,residual activity,[2],90%
same,residual activity,[3],97%
COc1ccc(C(=O)Nc2sc3c(c2C(N)=O)CCCC3)cc1OC,residual activity,[1],95%
same,residual activity,[2],83%
same,residual activity,[3],74%
Cc1nc2cc3nc(-c4cccs4)cnc3cc2n1C,residual activity,[1],114%
same,residual activity,[2],100%
same,residual activity,[3],94%
COc1ccc(Cl)cc1NC(=O)Nc1cc(C)nc2ccccc12,residual activity,[1],95%
same,residual activity,[2],85%
O=c1cc(-c2cccc3c2Sc2ccccc2S3)oc(N2CCOCC2)c1,residual activity,[1],104%
same,residual activity,[2],101%
same,residual activity,[3],101%
O=C1NC(=O)/C(=C/c2ccc3c(c2)OC(F)(F)O3)S1,residual activity,[1],110%
same,residual activity,[2],113%
same,residual activity,[3],109%
COc1ccc(S(=O)(=O)N(CCO)c2ccccc2CN(C)C/C=C/c2ccc(Cl)cc2)cc1,residual activity,[1],99%
same,residual activity,[2],95%
same,residual activity,[3],98%
O=C1NC(=O)C(c2c[nH]c3ccccc23)=C1c1c[nH]c2ccccc12,residual activity,[1],99%
same,residual activity,[2],51%
Nc1nc(Nc2ccc(S(N)(=O)=O)cc2)nn1C(=S)Nc1c(F)cccc1F,residual activity,[1],56%
same,residual activity,[2],69%
same,residual activity,[3],88%
C[S+]([O-])c1ccc(-c2nc(-c3ccc(F)cc3)c(-c3ccncc3)[nH]2)cc1 (stereo not drawn),residual activity,[1],114%
same,residual activity,[2],86%
same,residual activity,[4],111%
same,residual activity,[5],96%
same,residual activity,[6],124%
same,residual activity,[7],114%
same,residual activity,[8],81%
same,residual activity,[3],120%
same,residual activity,[9],101%
same,residual activity,[10],132%
same,residual activity,[11],93%
same,residual activity,[12],112%
same,residual activity,[13],109%
same,residual activity,[14],112%
O=C1NC(=O)C(c2cn(CCCn3ccnc3)c3ccccc23)=C1Nc1ccccc1,residual activity,[1],104%
same,residual activity,[2],100%
NC(=O)Nc1sc(-c2ccc(F)cc2)cc1C(N)=O,residual activity,[1],90%
same,residual activity,[2],82%
same,residual activity,[3],93%
Oc1n[nH]c2nnc(-c3c(-c4ccccc4)nn4ccccc34)cc12,residual activity,[1],96%
same,residual activity,[2],90%
same,residual activity,[3],92%
COc1ccc(CNc2nc(N(CCO)CCO)nc3c2ncn3C(C)C)cc1,residual activity,[1],109%
same,residual activity,[2],99%
same,residual activity,[3],114%
CCCC(=O)Oc1ccc2[nH]c(C(=O)c3cc4ccccc4[nH]3)cc2c1,residual activity,[1],96%
same,residual activity,[2],98%
same,residual activity,[3],94%
Oc1c2ccccc2c2c3c(cccc13)N=N2,residual activity,[1],82%
same,residual activity,[2],61%
same,residual activity,[3],85%
O=C1c2ccccc2-[n+]2ccc3c([nH]c4ccccc43)c21,residual activity,[1],89%
same,residual activity,[2],100%
same,residual activity,[3],99%
O=C1Nc2cc(Br)ccc2/C1=C1/Nc2ccccc2/C1=N\O,residual activity,[1],95%
same,residual activity,[2],94%
same,residual activity,[3],86%
C[C@@H](N)[C@H]1CC[C@H](C(=O)Nc2ccncc2)CC1,residual activity,[1],111%
same,residual activity,[2],111%
same,residual activity,[3],101%
CCOc1cc2ncnc(Nc3cccc(Br)c3)c2cc1OCC,residual activity,[1],103%
same,residual activity,[2],98%
same,residual activity,[3],108%
O=C(Nc1cccc(Nc2nccc(Nc3cccc(C(F)(F)F)c3)n2)c1)C1CC1,residual activity,[1],98%
same,residual activity,[2],95%
same,residual activity,[3],126%
CC(C)n1cnc2/c(=N/c3cccc(Cl)c3)nc(NCCO)[nH]c21,residual activity,[1],96%
same,residual activity,[2],99%
same,residual activity,[3],107%
COc1cc2nccc(Oc3ccc(NC(=S)NC(=O)c4ccccc4C)cc3)c2cc1OC,residual activity,[1],99%
same,residual activity,[2],94%
same,residual activity,[3],97%
COc1ccc(OC)c2c(=S)c3ccccc3[nH]c12,residual activity,[1],95%
same,residual activity,[2],91%
same,residual activity,[3],112%
COc1cccc(-c2cc(=O)c3ccccc3o2)c1N,residual activity,[1],102%
same,residual activity,[2],96%
same,residual activity,[3],104%
CN(C)CCCn1cc(C2=C(c3c[nH]c4ccccc34)C(=O)NC2=O)c2ccccc21,residual activity,[1],125%
same,residual activity,[2],131%
same,residual activity,[3],101%
Nc1n[nH]c2nnc(-c3c(-c4ccccc4)nn4ccccc34)cc12,residual activity,[1],91%
same,residual activity,[2],69%
same,residual activity,[3],106%
Oc1ccc(Nc2nc(-c3ccc(Cl)cc3)cs2)cc1,residual activity,[1],112%
same,residual activity,[2],100%
same,residual activity,[3],112%
O=[N+]([O-])c1ccc(-c2nc(-c3ccc(F)cc3)c(-c3ccncc3)[nH]2)cc1,residual activity,[1],101%
same,residual activity,[2],93%
same,residual activity,[3],111%
COc1cc2ncnc(Nc3ccc(O)c(Br)c3)c2cc1OC,residual activity,[1],98%
same,residual activity,[2],97%
same,residual activity,[3],99%

# Reference: ChEMBL document CHEMBL2218924, “A broad activity screen in support of a chemogenomic map for kinase signalling research and drug discovery” (Biochem J, 2013)
